These results are taken from PubChem BioAssay (NCI).

Common to all, as to assay: NCI-60 one-dose screen, 48 h (100 = growth as untreated, 0 = no growth, -100 = all killed)
Details in all cases: 10 µM unless noted

Test [1] concerns SR leukemia.
The test system of test [2] is RPMI-8226 leukemia.
The subject of test [3] is OVCAR-8 ovarian.
Test [4] deals with OVCAR-5 ovarian.
Test [5] has as its system OVCAR-4 ovarian.
Test [6] has as its system SK-OV-3 ovarian.
The subject of test [7] is IGROV1 ovarian.
In test [8] the test system is OVCAR-3 ovarian.
For test [9], the system named is HS 578T breast.
Test [10] concerns NCI/ADR-RES ovarian.

Compounds without any hit were thinned out: in the full panel of roughly 83,000, 20% have a hit.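 Percent growth is the endpoint: 0 to 100 indicates growth inhibition (40 means 60% inhibition), 0 means no net growth, and negative values indicate cell death.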 Values without a mark were called inactive. Activity calls are given as the source filed them. Rule for the calls: active = growth percent below 10; inactive = the rest.

Take `C=C(C)[C@@H]1CC[C@]2(C(=O)N3CCN(CC)CC3)CC[C@]3(C)[C@H](CC[C@@H]4[C@@](C)(CCC(=O)N5CCN(CC)CC5)[C@H](C(=C)C)CC[C@]43C)[C@@H]12`: the growth is 5.68% (active) in test [1]; 22.3% in test [2]; 78.3% in [3]; 72.3% in [4]; 77.4% in test [5]; 95.5% in test [6]. In addition, the growth in [7] is 73.6%; in test [8], 60.5%; in test [9] it was 80.8%; in [10] it was 67.6%.

For `CC1(C)NCCC[C@]2(C)[C@H]3CC[C@@H]4[C@H]5[C@H](C(=O)/C=C/c6ccccn6)CC[C@]5(CO)CC[C@@]4(C)[C@]3(C)CC[C@@H]12`, the growth was -19.6% (active) in test [1]; -13.1% (active) in [2]; 47.6% in test [3]; 97.9% in [4]; 35.9% in test [5]; 82.2% in test [6]. For the same compound, the growth in [7] is 63.4%; in test [8] it was 40.9%; in test [9], 70.8%; in [10], 76.8%.

Take `C=C1C(=O)O[C@H]2[C@H]1CC/C(COC(=O)NCc1c[nH]c3ccccc13)=C\CC[C@@]1(C)O[C@@H]21`: the growth was 4.39% (active) in test [1]; 4.57% (active) in test [2]; 39.4% in test [3]; 86.1% in test [4]; 58.1% in test [5]; 86.5% in [6]. Moreover, the growth in test [7] was 21.2%; in test [8], 2.08% (active); in [9] it was 87.1%; in test [10], 78.8%.

`Nc1nc2c3ccncc3cc(-c3cccc(Cl)c3)c2c2cnccc12`: the growth in test [1] was 9.04% (active); in test [2], 5.57% (active); in [3], 24.1%; in test [4], 61.2%; in test [5], 65.6%; in [6] it was 61.9%. The growth in [7] was 59%; in test [8], 54.6%; in test [9] it was 35.5%; in test [10], 30.6%.

Consider `COC(=O)[C@]12CC[C@@H](C(=O)/C=C/c3cccnc3)[C@@H]1[C@H]1CC[C@@H]3[C@@]4(C)C/C(=C/c5cccnc5)C(=O)C(C)(C)[C@@H]4CC[C@@]3(C)[C@]1(C)CC2`, for which the growth in test [1] was -14.1% (active); in test [2], -28.7% (active); in test [3] it was -34.3% (active); in test [4] it was -62.7% (active); in test [5] it was -39.2% (active); in [6], -23.1% (active). The growth in [7] is -87.9% (active); in test [8], -93.2% (active); in test [9] it was -49.1% (active); in [10], -39.4% (active).

Regarding `Cn1c(=O)c2c(ncn2CCC(=O)Nc2ccc(F)cc2)n(C)c1=O`, the growth in [1] is 105%; in [2], 97.2%; in test [3], 108%; in [4], 103%; in test [5] it was 111%; in test [6] it was 85%. The growth was 112% in test [7], 107% in test [8], 103% in test [9] and 106% in [10].

For `N#CC1=C(N)Oc2ccc3ccccc3c2C1c1ccccc1Cl` (stereo not given), the growth was 26.1% in [1]; 32.9% in [2]; 61.8% in test [3]; 77.2% in test [4]; 78.9% in [5]; 55.9% in test [6]. For the same compound, the growth was 34.1% in test [7], 31.2% in test [8], 40.4% in test [9] and 9.51% (active) in test [10].

Regarding `CN1CCN(c2ccc3nc(-c4[nH]ncc4Nc4ncnc5[nH]ccc45)[nH]c3c2)CC1`, the growth was -6.78% (active) in test [1]; 101% in [2]; 7.18% (active) in test [3]; 6.49% (active) in test [4]; -10.9% (active) in test [5]; 12.6% in test [6]. The growth in [7] was 0.386% (active); in test [8], -0.64% (active); in test [9], 15.8%; in test [10] it was 80.4%.

In the case of `CC(=O)OC[C@]12CC[C@@H](/C(C)=N/O)[C@@H]1[C@H]1CC[C@@H]3[C@@]4(C)CCCNC(C)(C)[C@@H]4CC[C@@]3(C)[C@]1(C)CC2`, the growth in [1] is 51.8%; in test [2], 49.2%; in test [3] it was 73.3%; in test [4] it was 103%; in [5] it was 53.9%; in test [6], 62.9%. Moreover, the growth in test [7] is 88.9%; in test [8], 65.7%; in test [9], 76%; in [10], 77.4%.

Turning to `Cc1cc(Cl)nc(N(CCCNc2ccnc3cc(Cl)ccc23)Cc2ccco2)n1`, the growth in [1] was -13.7% (active); in test [2], -28.9% (active); in test [3], 14.5%; in [4] it was 31.9%; in [5] it was 32%; in [6], 40.8%. For the same compound, the growth in test [7] is 15.3%; in [8], 35.7%; in [9], 58.8%; in [10], 5.99% (active).

For `CCN(CC)CCCCCCNc1ccnc2cc(Cl)ccc12`, the growth in test [1] is 28.2%; in test [2], 130%; in test [3] it was 117%; in [4], 112%; in test [5], 75.2%; in test [6], 98.2%. Moreover, the growth in test [7] was 124%; in test [8], 84.6%; in test [9], 92.4%; in test [10], 104%.

As to `COC(=O)[C@]12CC[C@@H](C)[C@H](C)[C@@H]1C1=CC[C@@H]3[C@@]4(C)C[C@@H](OC(C)=O)[C@H](O)[C@@](C)(CO)[C@@H]4[C@H](O)C[C@@]3(C)[C@]1(C)CC2`, the growth in test [1] is -45.7% (active); in test [2] it was -29.4% (active); in test [3], -60.9% (active); in test [4], -78.2% (active); in test [5] it was -79.6% (active); in test [6], -95.4% (active). In addition, the growth is -58.8% (active) in test [7], -85% (active) in [8], -50.5% (active) in test [9] and -67.6% (active) in test [10].

For `COc1cc2nc(Cl)nc(Nc3cccc(C(=O)/C=C/c4ccc(F)cc4)c3)c2cc1OC`, the growth in test [1] is 12.2%; in test [2], -18.1% (active); in [3], 67.3%; in test [4] it was 68.2%; in [5], 64.9%; in test [6], 106%. Moreover, the growth in test [7] was 51%; in test [8], 43.4%; in [9], 101%; in test [10] it was 51.6%.

Turning to `CCCCC[C@H]1CC=C2C(=O)C=C[C@@H]2CC=CCCCC(=O)O[C@@H](CCCCC)CC=C2C(=O)C=C[C@@H]2CC=CCCCC(=O)O[C@@H](CCCCC)CC=C2C(=O)C=C[C@@H]2CC=CCCCC(=O)O1`, the growth in test [1] was -6.53% [8.75 µM] (active); in test [2], -9.62% [8.75 µM] (active); in test [3] it was 12.2% [8.75 µM]; in test [4] it was -23.7% [8.75 µM] (active); in test [5] it was 22.4% [8.75 µM]; in [6] it was 36.7% [8.75 µM]. Moreover, the growth in test [7] was -46.1% [8.75 µM] (active); in [8] it was -54.2% [8.75 µM] (active); in test [9], 40.2% [8.75 µM]; in [10], 49.8% [8.75 µM].

On to `NC(Cc1ccc(O)cc1)C(=O)N/N=C/c1ccccc1O` (stereo not given), for which the growth in test [1] was 82.5%; in test [2], 103%; in [3], 96.2%; in test [4] it was 110%; in test [5] it was 90.1%; in test [6], 113%. Besides, the growth in [7] was 92.8%; in test [8] it was 103%; in [9] it was 107%; in test [10] it was 102%.

For the compound `CCN(CC)CCCCCNc1cc(OC(=O)c2ccccc2)cc2cccnc12`, the growth in test [1] was -38.1% (active); in test [2], 100%; in test [3], 121%; in test [4], 121%; in test [5], 80.9%; in test [6] it was 108%. Besides, the growth is 105% in test [7], 51.6% in [8], 103% in test [9] and 99.3% in test [10].

On to `COCCNC1=C(Cl)C(=O)c2ccccc2C1=O`, for which the growth in test [1] is 105%; in [2] it was 90.4%; in test [3] it was 89.5%; in test [4], 107%; in test [5], 93.6%; in [6] it was 116%. Besides, the growth in [7] was 126%; in test [8] it was 116%; in test [9], 105%; in test [10], 95.3%.

For the compound `Cc1ccc(N(CC(=O)Nc2ccc(S(=O)(=O)NC3CCN(C)CC3)cc2)S(=O)(=O)c2ccc(Cl)cc2)cc1`, the growth is 5.99% (active) in test [1]; 65.6% in test [2]; 96.2% in test [3]; 91.6% in test [4]; 87.8% in [5]; 105% in test [6]. The growth in [7] is 85.7%; in test [8], 72.5%; in test [9], 69.5%; in test [10] it was 98.6%.

Consider `CCN1CCN(C(=O)[C@@]2(C)CC[C@]3(C)CC[C@]4(C)C(=CC(=O)[C@@H]5[C@@]6(C)CC[C@H](OCCC#N)C(C)(C)[C@@H]6CC[C@]54C)[C@@H]3C2)CC1`, for which the growth in [1] was 4.19% (active); in test [2] it was 63.2%; in test [3] it was 90.5%; in test [4], 92.3%; in test [5], 94.7%; in test [6], 99.2%. Moreover, the growth in test [7] is 95.5%; in test [8] it was 100%; in test [9] it was 83.3%; in test [10], 93.3%.

As to `COc1ccc2c(c1)c(-c1nc(-c3c[nH]c4ncccc34)cs1)cn2CCNC(=O)OC(C)(C)C`, the growth in [1] was 62.7%; in [2], 41.2%; in test [3], 45.7%; in test [4] it was 104%; in test [5], 55.7%; in test [6], 110%. Besides, the growth in test [7] was 61.1%; in test [8], 84.4%; in test [9], 76.3%; in [10], 56.6%.

`CCc1ccccc1NC(=O)c1sc2nc3c(cc2c1N)CCCC3`: the growth is 9.86% (active) in test [1]; 46.1% in [2]; 52.3% in test [3]; 79.3% in [4]; 66.8% in [5]; 38.8% in test [6]. Besides, the growth is 64.8% in [7], 23.8% in [8], 29.9% in [9] and 19.9% in [10].

With `COc1ccc2c3c(c4ccccc4cc13)C(=O)N(CCN(C)CCN)C2=O`, the growth in [1] is -31.8% (active); in test [2], -45.1% (active); in test [3], -52.5% (active); in [4] it was -65.9% (active); in test [5], -79.4% (active); in test [6], -6.29% (active). Moreover, the growth was -48.4% (active) in test [7], -62.5% (active) in [8], 24.8% in test [9] and -7.12% (active) in test [10].

For the compound `Cn1c(=O)c2c(ncn2CC(=O)Nc2ccc(S(N)(=O)=O)cc2)n(C)c1=O`, the growth in test [1] was 105%; in test [2], 99.9%; in test [3], 105%; in test [4], 105%; in [5], 108%; in [6], 87.8%. Also, the growth in test [7] was 112%; in [8], 106%; in test [9], 101%; in [10], 106%.

On to `N=c1ccc2nc3c(cc(N)c4ccccc43)oc-2c1`, for which the growth in [1] was -41% (active); in test [2], -49.3% (active); in test [3] it was -54.1% (active); in [4], -100% (active); in [5], -100% (active); in [6] it was -96.3% (active). In addition, the growth is -29.4% (active) in test [7], -90.1% (active) in test [8], -23.3% (active) in [9] and -57.7% (active) in test [10].

Regarding `O=C1c2cccc3cccc(c23)C(=O)N1CC#Cc1ccc2c3c(cccc13)C(=O)N(CCN1CCNCC1)C2=O`, the growth was 2.23% (active) in test [1]; 8.66% (active) in test [2]; 93.9% in [3]; 92.1% in [4]; 85.3% in test [5]; 132% in test [6]. The growth in [7] is 91.4%; in [8], 106%; in test [9] it was 106%; in [10], 102%.
